Screens as filed in PubChem.
NOMO-1 viab – STK33 inhibitor candidate reducing NOMO-1 cell viability | inhibition, % (concentration not given with the values) | AID 2330 | NOMO-1 AML viability, CellTiter-Glo luminescence, 72 h | 37,000 tested, 7.5% active; in the data active means inhibition above about 80%; inconclusive means no clear call, values can overlap the other calls
PD-1 reverse act – activators reversing PD-1 mediated T-cell inhibition | primary human CD4 T cells, PD-L1 beads, CellTiter-Glo 96 h | activation, % (no concentration beside the values) | 29,000 tested, under 10 active | AID 2316; call rule not given here
STK33 inh – inhibitors of human STK33 kinase | ADP-Glo luminescence, MBP substrate | inhibition, % at 12.5 µM | 27,000 tested, 0.44% active | AID 2322; in the data active means inhibition above about 20%; inconclusive means no clear call, values can overlap the other calls
Target sequence (Q9BYT3 whole entry, looked up): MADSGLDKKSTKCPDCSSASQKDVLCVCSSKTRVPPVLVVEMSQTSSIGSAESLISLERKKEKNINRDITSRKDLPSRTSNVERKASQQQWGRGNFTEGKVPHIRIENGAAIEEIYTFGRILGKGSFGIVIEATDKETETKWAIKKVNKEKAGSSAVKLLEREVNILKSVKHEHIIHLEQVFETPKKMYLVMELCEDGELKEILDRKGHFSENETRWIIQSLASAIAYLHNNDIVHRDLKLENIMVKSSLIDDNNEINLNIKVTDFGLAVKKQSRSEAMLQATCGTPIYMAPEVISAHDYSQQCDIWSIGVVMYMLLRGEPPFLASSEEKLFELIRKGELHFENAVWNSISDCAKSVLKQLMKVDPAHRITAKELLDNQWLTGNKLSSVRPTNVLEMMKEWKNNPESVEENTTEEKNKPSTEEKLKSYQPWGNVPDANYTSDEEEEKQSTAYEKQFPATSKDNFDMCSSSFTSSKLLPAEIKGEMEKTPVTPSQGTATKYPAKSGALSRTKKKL
A number is an active result; - = inactive; ? = inconclusive; . = not tested or not shown. This is one part of a sample in which hits are shown more often than they occur.

SMILES	NOMO-1 viab	PD-1 reverse act	STK33 inh
CCC(Sc1nnc(N)s1)C(=O)Nc1c(C)cccc1C (centres undefined)	-	-	-
C/C=C(/C)C(=O)O[C@@H](C)[C@@](C)(O)C(=O)O[C@H](C)[C@@H](OC(=O)/C(C)=C\C)c1cc(OC)c2c(c1)OCO2	119	-	-
C[C@@H]1O[C@@H](OC[C@H]2O[C@@H](OCCc3ccc(O)c(O)c3)[C@H](O)[C@@H](O)[C@@H]2OC(=O)/C=C/c2ccc(O)c(O)c2)[C@H](O)[C@H](O)[C@H]1O	-	-	-
Cc1ccc(NC(=O)CSc2c(C)n[nH]c2C)cc1Cl	-	-	-
O=C(COC(=O)c1c(C(F)(F)F)cccc1C(F)(F)F)c1ccc(Cl)cc1	111	-	.
CC(C)c1ccc(NN2C(=O)CC(c3ccccc3)C2=O)cc1 (centres undefined)	-	-	-
C[C@@H]1CN([C@@H](C)CO)C(=O)Cc2cc(NC(=O)Nc3ccc(F)cc3)ccc2O[C@@H]1CN(C)Cc1ccc(C(=O)Nc2ccccc2N)cc1	113.3	-	.
C=CC(C)(C)c1c2c(c(O)c3c(=O)c4ccc(O)c(O)c4oc13)C=CC(C)(C)O2	107	.	-
CC1CCC(C(C)C)C(N(Cc2ccccc2)C(=O)c2cccs2)C1 (centres undefined)	?	-	-
Cc1ccc(C(Nc2ccccn2)c2ccc3ccc(C)nc3c2O)cc1 (centres undefined)	132	-	-
O=C(O)CCCC(=O)Nc1cccc(Cl)c1	.	.	-
C[C@@H]1CN([C@H](C)CO)C(=O)Cc2cc(NC(=O)Nc3ccc(C(F)(F)F)cc3)ccc2O[C@H]1CN(C)S(=O)(=O)c1cn(C)cn1	-	-	-
C[C@H]1CN([C@@H](C)CO)C(=O)c2cccc(NC(=O)Nc3ccc(C(F)(F)F)cc3)c2O[C@@H]1CN(C)Cc1ccc(Cl)c(Cl)c1	106.9	-	.
COc1ccccc1NC(=O)CSc1nc2ccccc2o1	-	-	.
Cc1[nH]c2ccccc2c1C(c1c(C)[nH]c2ccccc12)C(C)C	115	-	.
CC/C=C/c1ccc(C)cc1CCCCCC(=O)O	-	-	-
CCOC(=O)c1cc(NC(=O)CN2C(=O)COc3ccc(Cl)cc32)ccc1Cl	-	.	-
COC(=O)/C=C1/C(=O)N/C(=N\c2nc(C)cc(C)n2)N1c1cccc(C)c1	-	-	.
Cc1ccc(S(=O)(=O)Nc2cccc3c2O[C@@H](CN(C)Cc2ccc(C(F)(F)F)cc2)[C@@H](C)CN([C@H](C)CO)C3=O)cc1	90	-	.
COCCNC(=O)Nc1ccc2nc(-c3ccccn3)c(-c3ccccn3)nc2c1	-	-	-
C[C@@H]1CN([C@H](C)CO)C(=O)Cc2cc(NC(=O)Nc3ccc4c(c3)OCO4)ccc2O[C@@H]1CN(C)Cc1ccc(Oc2ccccc2)cc1	119	-	-
CCOc1c(OC)cc(Cl)cc1C1NC(=O)NC(C)=C1C(=O)Nc1ccccc1C(=O)OC (centres undefined)	-	-	-
C[C@H](CO)N1C[C@H](C)[C@@H](CN(C)CC2CC2)Oc2c(NC(=O)CCCCCC(=O)Nc3ccccc3N)cccc2C1=O	121	-	.
CNC(=O)COc1ccc(Nc2nnc(-c3ccc(OC)cc3)c3ccccc23)cc1	-	.	-
O=C(C1=C[C@@H](c2csc3ccccc23)C[C@@H](OCc2ccc(CO)cc2)O1)N1CCCCC1	.	.	-
SMILES	NOMO-1 viab	PD-1 reverse act	STK33 inh
COc1ccc(NC(=O)c2ccc(N(C)S(=O)(=O)c3ccc(OC)c(OC)c3)cc2)cc1OC	-	-	-
Cn1c(SCC(=O)Nc2sc3c(c2C#N)CCCC3)nnc1-c1ccc(Br)cc1	-	-	-
CCc1ccc(N2NC(=O)C(=C(C)C)C2=O)cc1	-	-	-
C[C@H]1CN([C@@H](C)CO)C(=O)Cc2cc(NC(=O)Cc3ccccc3)ccc2O[C@@H]1CN(C)Cc1ccc(Oc2ccccc2)cc1	-	-	-
C[C@@H]1CN([C@H](C)CO)C(=O)Cc2cc(NS(=O)(=O)c3ccc(Cl)cc3)ccc2O[C@@H]1CN(C)Cc1ccc(-c2ccccc2)cc1	122	-	-
COC(=O)c1ccccc1NC(=O)c1cccc(NC(=O)COc2cc(C)c(Cl)c(C)c2)c1C	102	.	-
COc1ccc(S(=O)(=O)Nc2ccc3c(c2)C(=O)N([C@H](C)CO)C[C@H](C)[C@H](CN(C)Cc2ccc(C(=O)Nc4ccccc4N)cc2)OCCCC[C@@H](C)O3)cc1	125.8	-	.
C[C@@H]1CN([C@H](C)CO)C(=O)Cc2cc(NC(=O)NC3CCCCC3)ccc2O[C@H]1CN(C)Cc1ccc(C(=O)Nc2ccccc2N)cc1	-	-	.
COc1ccc(CN(C)C[C@H]2Oc3ccc(NC(=O)Nc4ccc(OC)cc4)cc3CC(=O)N([C@H](C)CO)C[C@H]2C)cc1	-	.	-
CCN1CCN(c2ccc(NC(=O)/C=C/c3ccccc3)cc2)CC1	-	-	.
C[C@@H]1CN([C@H](C)CO)C(=O)Cc2cc(NC(=O)Nc3ccc4c(c3)OCO4)ccc2O[C@H]1CN(C)Cc1ccc(Oc2ccccc2)cc1	117	.	-
COc1ccc([N+](=O)[O-])cc1NC(=O)CN(c1ccccc1Cl)S(C)(=O)=O	-	-	-
C[C@H](CO)N1C[C@H](C)[C@H](CN(C)CC2CCCCC2)Oc2ccc(NC(=O)Nc3ccc(F)cc3)cc2C1=O	-	.	.
C[C@H](CO)N1C[C@H](C)[C@@H](CN(C)Cc2ccc(-c3ccccc3)cc2)Oc2c(NC(=O)CCCCCC(=O)Nc3ccccc3N)cccc2C1=O	125	-	.
Cc1cccc(Cn2nc(C(C)(C)C)cc2C(=O)Nc2cccnc2)c1	?	-	-
Cc1ccc2ccc(C(Nc3ccccn3)c3ccc(Cl)cc3)c(O)c2n1 (centres undefined)	132	-	-
CC1=C(C#N)C(c2ccccc2)C(C#N)=C(C)N1	-	-	.
COc1ccc(/C=C2\Cc3ccccc3C2=O)cc1	-	-	.
C[C@H]1CN([C@@H](C)CO)C(=O)Cc2cc(NC(=O)NC3CCCCC3)ccc2O[C@H]1CN(C)Cc1ccc(C(=O)Nc2ccccc2N)cc1	138.8	-	.
COc1cc([N+](=O)[O-])ccc1NC(=O)CN(C)S(=O)(=O)c1ccc(C)cc1	-	-	-
Cc1nc(SCC(=O)NCc2ccco2)c2c3c(sc2n1)CCC3	-	-	-
CS(=NC(=O)Nc1ccc(Cl)cc1)c1sc(Cl)c2c1C(=O)CCC2 (centres undefined)	116	-	.
Cn1c(=O)c2c(ncn2CC(O)COc2ccccc2)n(C)c1=O (centres undefined)	-	-	.
COc1ccc(CN(C)C[C@@H]2Oc3ccc(NC(=O)Nc4ccc(C(F)(F)F)cc4)cc3CC(=O)N([C@H](C)CO)C[C@@H]2C)cc1	118.3	-	-
COc1cc(Cl)c(C)cc1NC(=O)CSC1=C(C#N)C(c2ccccc2F)CC(=O)N1 (centres undefined)	-	-	-
Cc1ccnc(SCC(=O)c2ccc([N+](=O)[O-])cc2)n1	-	-	-
C[C@@H]1CN([C@H](C)CO)C(=O)Cc2cc(NC(=O)C3CC3)ccc2O[C@@H]1CN(C)Cc1ccc(C(=O)Nc2ccccc2N)cc1	-	-	.
COC(=O)c1ccc(NC(=O)CCC(=O)c2ccc(Br)cc2)cc1	-	.	-
OC(COc1ccc2ccccc2c1Br)Cn1cnc(-c2ccccc2)c1 (centres undefined)	-	.	-
